# A selection: hits, their analogues and other compounds. The true share with any hit is near 22%.
# E-sel TNF inh = blocks E-selectin expression induced by TNF alpha; HUVEC TNFa-induced E-selectin immunofluorescence, high content; inhibition, % at 2 µM; 120,000 tested, 0.71% active; AID 1246;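 active means inhibition above the batch mean plus 3 SD, and confirmed as a hit on visual image review, cut at about 43% in these data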;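 further: 0% = TNF-stimulated DMSO wells and 100% = unstimulated control wells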
# F-actin modifier = cytoskeleton assembly modification. HUVEC TNFa F-actin phalloidin imaging, high content. inhibition, % at 2 µM. 91,000 tested, 0.18% active;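 active means inhibition above the batch mean plus 3 SD and confirmed as a hit by visual image inspection, cut at about 30% in these data, passing the limit was not always enough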
# CYP2C9 act = increases human cytochrome P450 2C9 activity; P11712; recombinant CYP2C9, luciferin-H conversion, luminescence; active compounds read high; factor 1 = untreated enzyme, 0 = blocked; AID 1024; activation factor at 5 µM; 96,000 tested, 1.4% active;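 active means activation factor of 2 or more for CYP2C9 at a 5 µM dose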;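 further: 0 = sulfaphenazole-blocked wells and 1 = vehicle-only wells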
# CYP2C9 inhib = blocks human cytochrome P450 2C9 | CYP2C9 Supersomes, luciferin-H conversion, luminescence | 96,000 tested, 20% active | inhibition, % at 5 µM | P11712 | AID 777;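 active means blocking of liver enzyme CYP2C9 beyond about 50% at 5 µM, limit read from the data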
# CYP2C19 inh = blocks human cytochrome P450 2C19. P33261. CYP2C19 Supersomes, luciferin-H EGE luminescence, 30 min. inhibition, % at 5 µM. 96,000 tested, 21% active. AID 778;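 active means CYP2C19 inhibition above a set limit at 5 µM in the primary screen, cut at about 50% in these data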;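 further: plate controls were negative control wells for no effect and 2.5 mM tranylcypromine positive control for full effect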
# Target sequence (P33261 whole entry, looked up): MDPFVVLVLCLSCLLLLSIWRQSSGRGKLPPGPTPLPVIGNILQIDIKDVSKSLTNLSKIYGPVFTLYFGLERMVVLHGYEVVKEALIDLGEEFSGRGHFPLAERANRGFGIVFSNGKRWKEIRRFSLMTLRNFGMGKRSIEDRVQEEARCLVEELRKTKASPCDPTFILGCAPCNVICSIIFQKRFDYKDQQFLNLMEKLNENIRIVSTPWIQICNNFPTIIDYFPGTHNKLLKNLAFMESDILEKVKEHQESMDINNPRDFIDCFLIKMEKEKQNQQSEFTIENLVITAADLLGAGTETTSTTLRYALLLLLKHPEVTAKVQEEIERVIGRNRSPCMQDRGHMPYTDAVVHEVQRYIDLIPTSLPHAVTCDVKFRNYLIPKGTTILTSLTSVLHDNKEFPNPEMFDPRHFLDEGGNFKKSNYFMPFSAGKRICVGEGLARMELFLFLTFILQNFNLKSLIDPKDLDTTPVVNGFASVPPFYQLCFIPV
# CYP2C19 act = activators of human cytochrome P450 2C19; P33261; recombinant CYP2C19, luciferin-H EGE luminescence; active compounds read high; 0 = fully inhibited enzyme, 1 = untreated enzyme; activation factor at 5 µM; 96,000 tested, under 10 active;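 active means activation factor of at least 2 at 5 µM in the primary screen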;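 further: 0 = wells with 2.5 mM tranylcypromine and 1 = vehicle-only wells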
# Numbers without * were called inactive; . = no result given.
SMILES,E-sel TNF inh,F-actin modifier,CYP2C9 act,CYP2C9 inhib,CYP2C19 inh,CYP2C19 act
CCCCCCOC(=O)CCn1[nH]c(=O)c2ccccc2c1=O,.,.,0.5,54.5*,56.2*,0.4
O=c1c2cc(N3CCOCC3)ccc2[nH]c(=S)n1CC1CCCO1 (stereo not given),-8.9,.,0.4,62.4*,14.7,0.9
COc1ccc(CC(=O)Nc2ccc(N3CCCCC3)cc2)cc1,-19.6,.,.,.,.,.
O=C(Cn1nc(-c2ccc(Cl)cc2)ccc1=O)NCc1ccc2c(c1)OCO2,-4.0,2.1,0.2,76.9*,52.4*,0.5
CCCN(CCC)CCCNC(=O)c1ccc2c(c1)N(CC)C(=O)c1ccccc1S2=O (stereo not given),6.0,12.3,0.9,9.9,-0.7,1
CCCCC(=O)N(CCOC)c1nnc(-c2ccc(OC)cc2)s1,-23.9,.,1,1.1,15.9,0.8
Cc1ccc(-n2c(SCn3nnc4ccccc4c3=O)nnc2-c2cccnc2)c(C)c1,-33.0,.,0.9,8.4,25.7,0.7
CSC1=C(C#N)C(c2ccccc2C)C(C#N)=C(N)N1 (stereo not given),-11.2,6.0,0,99.2*,86.4*,0.1
Nc1nc(N2CCN(C(=O)c3ccco3)CC2)nc2ccccc12,-0.8,-17.2,.,.,.,.
O=S(=O)(NC1CCCC1)c1ccc(S(=O)(=O)N2CCCN(Cc3ccccc3)C2)cc1,15.3,-0.4,0.1,95.0*,98.5*,0
COc1ccccc1CC(NC(C)=O)C(=O)NC1CCN(c2nnnn2-c2ccccc2)CC1 (stereo not given),-13.8,-6.3,1.1,-10.2,-3.0,1
CCOC(=O)C1=C(N)Oc2c(oc(CO)cc2=O)C1c1c(F)cccc1Cl (stereo not given),-11.4,16.6,0.4,58.8*,70.7*,0.3
CN1CCN(c2ccc([N+](=O)[O-])cc2C(=O)c2ccc(Cl)cc2)CC1,-14.2,-11.1,0.9,13.7,58.0*,0.4
CCN(CCNC(=O)Cn1cc2c(n1)CCCC2)c1ccccc1,-24.5,.,0.3,68.8*,71.8*,0.3
CC(C)(C)/C(O)=C(/C#N)c1nc2ccccc2[nH]1,8.0,4.5,0.4,63.5*,39.1,0.6
Cc1ccc2c(CN3CCC(C)CC3)cc(=O)oc2c1,15.5,4.8,0.3,67.3*,100.2*,0
CC(C)Cn1c(SCc2nc3ccccc3c(=O)[nH]2)nc2ccccc2c1=O,-15.4,-11.1,0.2,80.4*,55.1*,0.4
O=C(c1cc2ccccn2n1)N1CCN(c2ccccn2)CC1,.,-24.9,0.8,18.0,54.9*,0.5
O=C(NC(=S)N1CCCCC1)c1cccs1,25.5,.,.,.,.,.
CSC1=NCCN1C(=O)Cc1cccs1,.,-8.0,1,-1.5,2.0,1
CCOc1ccc(-c2nn(-c3ccccc3)cc2/C=C2\SC(N)=NC2=O)cc1C,-10.0,16.1,1,-0.9,3.1,1
CCOC(=O)N1CCN(Cc2nc(N)nc(Nc3ccccc3C)n2)CC1,45.7,27.6,0.9,11.1,2.3,1
CCN(CC)CC(=O)N1c2ccccc2Sc2ccc(Cl)cc21,19.1,-20.2,.,.,.,.
COc1ccc(COC(=O)NNC(=O)c2ccccc2Cl)cc1,-11.7,7.4,0.9,12.4,71.6*,0.3
O=C(NCCCCc1ccccc1)C12CN(Cc3ccccc3)CC1C(c1cccc([N+](=O)[O-])c1)=NO2 (stereo not given),.,-17.8,0.9,13.2,16.8,0.8
SMILES,E-sel TNF inh,F-actin modifier,CYP2C9 act,CYP2C9 inhib,CYP2C19 inh,CYP2C19 act
Cc1ccc(-c2ccc(OCC(=O)N3CCOCC3)cc2)cc1,10.8,24.6,0.7,28.4,7.5,0.9
O=C(O)c1cccc(CSc2nc(-c3ccccc3)cc(C(F)(F)F)n2)c1,18.2,.,.,.,.,.
CCSc1nnc(NC(=O)c2cc(C)nc3ccccc23)s1,-2.2,-5.4,0.8,16.9,7.2,0.9
COc1ccc(NC(=O)Nc2ccc(F)c(Cl)c2)cc1,-8.4,.,.,.,.,.
COc1ccc(N(CC(=O)Nc2cc(OC)ccc2OC)S(=O)(=O)c2c(C)nn(C)c2C)cc1,.,-3.1,0.2,84.1*,75.8*,0.2
CCOC(=O)C1CCN(Cc2nc3ccccc3c(=O)n2-c2ccc(OCC)cc2)CC1,2.5,3.7,0.5,53.5*,17.6,0.8
CC(=O)Nc1cccc(NS(=O)(=O)c2cccc3nsnc23)c1,-7.8,.,0.6,37.1,57.4*,0.4
CCOC(=O)C(C)Oc1ccc(C2NC(=O)NC(C)=C2C(C)=O)cc1Br (stereo not given),15.4,9.2,0.3,72.4*,30.8,0.7
